Screens from PubChem.
FBA Mtb inh: Mtb FBA enzyme inhibitors, primary screen, biochemical, fluorescence, strain H37Rv | Fructose-bisphosphate aldolase (Mycobacterium tuberculosis (strain ATCC 25618 / H37Rv)), … | purified M. tuberculosis FBA, fluorescence read-out | inhibition, % at 1 µM | 360,000 tested, 2.3% active | AID 588726, 2011; in the data active = inhibition above about 27%
Rv3671c protease: Rv3671c serine protease inhibitors, primary screen, biochemical, fluorescence polarization, M. tuberculosis H37Rv; P9WHR9; inhibition, % at 5.96 µM; 320,000 tested, 0.048% active; in the data active = inhibition above about 38%;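 also: extracellular domain of Rv3671c used as enzyme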
Target sequence (P9WHR9 whole entry, looked up, the tested form may be a part): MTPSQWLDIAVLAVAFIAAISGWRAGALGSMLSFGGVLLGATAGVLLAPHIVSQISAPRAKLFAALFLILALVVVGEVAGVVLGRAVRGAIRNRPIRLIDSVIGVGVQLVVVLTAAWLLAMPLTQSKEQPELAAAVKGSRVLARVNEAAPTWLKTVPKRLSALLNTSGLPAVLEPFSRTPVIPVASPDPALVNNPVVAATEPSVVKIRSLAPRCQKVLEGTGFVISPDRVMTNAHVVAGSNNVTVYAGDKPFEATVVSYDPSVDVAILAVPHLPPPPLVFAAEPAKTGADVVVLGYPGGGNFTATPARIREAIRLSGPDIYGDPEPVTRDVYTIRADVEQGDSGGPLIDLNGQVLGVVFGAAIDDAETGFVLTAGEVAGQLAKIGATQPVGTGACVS
GDH-TPI counter: GDH-TPI coupling enzyme inhibitors, primary screen, artefact control for M. tuberculosis FBA inhibitor project, biochemical, absorbance, full deck; inhibition, % at 4.8 µM; 360,000 tested, 1.2% active; AID 588335, 2011; GDH-TPI coupled enzyme counterscreen, NADH absorbance; in the data active = inhibition above about 30%
UGM FP inh: M. tuberculosis UGM enzyme inhibitors, primary screen, biochemical, fluorescence polarization, single point | UDP-galactopyranose mutase (Mycobacterium tuberculosis (strain ATCC 25618 / H37Rv)), … | purified UGM, fluorescence polarization probe displacement | inhibition, % at 10 µM | 320,000 tested, 0.06% active | AID 504406, 2011; in the data active = inhibition above about 10%, passing the limit was not always enough
Numbers stand for hits. The list is not random: actives were taken first. Their share in the collection is about 3.5%.

What do the screens show for `COc1ccccc1N=c1oc2cc(O)ccc2cc1C(N)=O`?
FBA Mtb inh: active; Rv3671c protease: inactive; GDH-TPI counter: inactive; UGM FP inh: inactive

What do the screens show for `O=C(NCc1ccccc1C(F)(F)F)c1cccc2c1C(=O)c1ccc(N3CCCCC3)cc1S2(=O)=O`?
FBA Mtb inh: inactive; Rv3671c protease: inactive; GDH-TPI counter: inactive; UGM FP inh: inactive

Results for O=C(Nc1nnc([C@H]2C[C@H](O)[C@@H](CO)O2)s1)NC1CCCCC1 ?
FBA Mtb inh: inactive; GDH-TPI counter: inactive

Results for N=c1c(C(=O)NCC2CCCO2)cc2c(=O)n3ccccc3nc2n1Cc1ccccc1Cl (centres undefined) ?
FBA Mtb inh: 166; Rv3671c protease: inactive; GDH-TPI counter: inactive; UGM FP inh: inactive

What do the screens show for `COc1cccc(N=c2oc3cc(O)ccc3cc2C(=O)NCC2CCCO2)c1` (centres undefined)?
FBA Mtb inh: active; Rv3671c protease: inactive; GDH-TPI counter: inactive; UGM FP inh: inactive

How did Cc1ccc(Cn2c(=N)c(C(=O)NCC3CCCO3)cc3c(=O)n4cccc(C)c4nc32)cc1 (centres undefined) do in these assays?
FBA Mtb inh: active; Rv3671c protease: inactive; GDH-TPI counter: inactive; UGM FP inh: inactive

How did Cn1cc(/C=N/NC(N)=S)c2ccccc21 do in these assays?
FBA Mtb inh: inactive; Rv3671c protease: inactive; GDH-TPI counter: 37; UGM FP inh: inactive

Results for CCN1C/C(=C/c2cccs2)c2nc3ccccc3c(C(=O)O)c2C1 ?
FBA Mtb inh: inactive; Rv3671c protease: inactive; GDH-TPI counter: inactive; UGM FP inh: inactive

What do the screens show for `CC1OC(OCC2OC(Oc3c(-c4ccc(O)cc4)oc4cc(O)cc(O)c4c3=O)C(O)C(O)C2O)C(O)C(O)C1O` (centres undefined)?
FBA Mtb inh: inactive; Rv3671c protease: inactive; GDH-TPI counter: inactive; UGM FP inh: inactive

How did Fc1ccc(-c2ccnc3nc(N4CCOCC4)nn23)cc1 do in these assays?
FBA Mtb inh: 51.5; Rv3671c protease: inactive; GDH-TPI counter: inactive; UGM FP inh: inactive

Results for Cc1ccc(S(=O)(=O)CCC(=O)OCc2cc(=O)oc3cc(C)ccc23)cc1 ?
FBA Mtb inh: inactive; Rv3671c protease: inactive; GDH-TPI counter: inactive; UGM FP inh: inactive

What do the screens show for `CCCCCCN1C=CC=C/C1=C\C=C(C#N)C#N`?
FBA Mtb inh: inactive; Rv3671c protease: inactive; GDH-TPI counter: inactive; UGM FP inh: 16

What do the screens show for `Cc1cc(=O)c2ccccc2s1`?
FBA Mtb inh: inactive; Rv3671c protease: inactive; GDH-TPI counter: 31.9; UGM FP inh: inactive

What do the screens show for `Cc1cc[n+](-c2[nH]c(=O)sc2/C=N/NC([S-])=Nc2ccccc2)cc1C`?
FBA Mtb inh: inactive; Rv3671c protease: inactive; GDH-TPI counter: 51.9

Results for CC(=O)c1ccc(OC(=O)Oc2ccc(C(C)=O)cc2)cc1 ?
FBA Mtb inh: inactive; GDH-TPI counter: 31.6

What do the screens show for `CCn1c(=S)sc2c(=O)n(-c3ccccc3)c(=S)[nH]c21`?
FBA Mtb inh: inactive; Rv3671c protease: inactive; GDH-TPI counter: 35; UGM FP inh: inactive

What do the screens show for `CN1CCC(=O)N([C@H](COc2ccccc2)Cc2ccccc2)CC1`?
FBA Mtb inh: inactive; Rv3671c protease: inactive; GDH-TPI counter: inactive; UGM FP inh: inactive

How did Cc1cccc(/N=C/c2c(O)[nH]c3ccccc23)n1 do in these assays?
FBA Mtb inh: inactive; Rv3671c protease: inactive; GDH-TPI counter: 45; UGM FP inh: inactive

Results for O=C(NCC(c1ccco1)N1CCc2ccccc2C1)C(=O)Nc1ccc(F)cc1F (centres undefined) ?
FBA Mtb inh: inactive; Rv3671c protease: inactive; GDH-TPI counter: inactive; UGM FP inh: inactive

Results for N#Cc1c(-c2ccncc2)c2c([nH]c1=O)-c1ccccc1OC2 ?
Rv3671c protease: inactive; UGM FP inh: inactive

What do the screens show for `NC(c1csc(Nc2nccc(C(F)(F)F)n2)n1)C1CCCCC1` (centres undefined)?
FBA Mtb inh: inactive; GDH-TPI counter: inactive

Results for COc1cccc(CNC(=O)C2CCN(c3nnc(N4CCCC4=O)s3)CC2)c1 ?
FBA Mtb inh: inactive; Rv3671c protease: inactive; GDH-TPI counter: inactive; UGM FP inh: inactive

What do the screens show for `S=c1[nH]nc(-c2cc3c(s2)-c2ccccc2CC3)o1`?
FBA Mtb inh: active; Rv3671c protease: inactive; GDH-TPI counter: inactive; UGM FP inh: inactive

Results for COc1ccccc1Cc1c(-c2ccc(C#N)cc2)nc2c3ccccc3ccn12 ?
FBA Mtb inh: inactive

Results for COc1cc2c(cc1OC)-c1cc(NC3CC3)nc(=O)n1CC2 ?
FBA Mtb inh: inactive; Rv3671c protease: inactive; GDH-TPI counter: 37.1; UGM FP inh: inactive

How did CCOc1cc(OCC)cc(C(=O)NCc2ccco2)c1 do in these assays?
FBA Mtb inh: inactive; Rv3671c protease: inactive; GDH-TPI counter: inactive; UGM FP inh: inactive

How did CN(C)c1ccc(/C=N/NC(=O)c2ccc3c(c2)OCO3)cc1 do in these assays?
FBA Mtb inh: inactive; GDH-TPI counter: 42.2; UGM FP inh: inactive

How did CS(=O)(=O)c1ccc(-c2cn3cc(C(=O)O)ccc3n2)cc1 do in these assays?
FBA Mtb inh: 114; Rv3671c protease: inactive; GDH-TPI counter: inactive; UGM FP inh: inactive

What do the screens show for `CCOc1ccc2c(C)cc(=O)oc2c1OCC`?
FBA Mtb inh: inactive; Rv3671c protease: inactive; GDH-TPI counter: inactive; UGM FP inh: inactive

Results for COc1ccc(/C=C(/NC(=O)c2ccccc2)C(=O)N/N=C/c2cccs2)cc1OC ?
FBA Mtb inh: inactive; Rv3671c protease: inactive; GDH-TPI counter: 69; UGM FP inh: inactive

How did COc1ccc(N(CC(=O)NC2CCCC2)C(=O)Cn2nnc(-c3ccc(OC)c(OC)c3)n2)c(OC)c1 do in these assays?
FBA Mtb inh: inactive; Rv3671c protease: inactive; GDH-TPI counter: inactive; UGM FP inh: inactive

How did CC1(C)CC(=O)C2=C(C1)Nc1ccccc1NC2c1ccccn1 (centres undefined) do in these assays?
FBA Mtb inh: inactive; Rv3671c protease: inactive; GDH-TPI counter: 42; UGM FP inh: inactive

How did CCOC(=O)CN1C(=O)C(CC)Oc2ccccc21 (centres undefined) do in these assays?
FBA Mtb inh: inactive; Rv3671c protease: inactive; GDH-TPI counter: inactive; UGM FP inh: inactive

What do the screens show for `O=C1CSC(=Nc2cccc(Cl)c2Cl)N1`?
FBA Mtb inh: inactive; Rv3671c protease: inactive; GDH-TPI counter: inactive; UGM FP inh: inactive

What do the screens show for `CCc1ccc(C(O)c2ncc(-c3ccc(C)cc3)[nH]2)cc1` (centres undefined)?
FBA Mtb inh: inactive; GDH-TPI counter: inactive

How did Cc1nn(-c2ccc(Cl)cc2)c(Cl)c1/C=N/NC(=O)c1ccc(NS(=O)(=O)c2cccs2)cc1 do in these assays?
FBA Mtb inh: inactive; Rv3671c protease: inactive; GDH-TPI counter: 32; UGM FP inh: inactive

Results for Fc1ccc(-c2ccc(/C=N/n3cnnc3)o2)cc1 ?
FBA Mtb inh: inactive; Rv3671c protease: inactive; GDH-TPI counter: 41; UGM FP inh: inactive
